Data on 40 compounds can be found in the supplement of paper PMC12339681.

Where a name gives a salt, the structure may show the parent alone.

The test system of the test is PBMC-derived induced microglia-like cells (piMGLC). The test is described as follows: synaptosome phagocytic index relative to DMSO control (fraction of DMSO); higher = more phagocytosis. The settings on record: concentration: 10 uM (2 uM for compounds listed in Table S2); pretreatment time: 24 h; assay time: 3 h. As for the experimental part: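 PBMC-derived induced microglia-like cells (piMGLCs) in 96-well plates were pretreated for 24 h with CNS-penetrant library compounds (MedChemExpress HY-L028), mostly at 10 uM; Table S2 lists 9 compounds at 2 uM. pHrodo-Red-labelled human iPSC-neuron synaptosomes (3 ug/well) were then added for 3 h, and cells were fixed and imaged by confocal microscopy. Phagocytic index (synaptosome area / cell count, CellProfiler) is a mean over 3 replicate wells on different plates, normalized to the DMSO control. Compounds leaving <10% of DMSO cell count were marked toxic and given no value.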
For the compound `CC(=O)N1CCc2c(c(N3CCCc4cc(-c5cnn(C)c5)c(C(F)F)cc43)nn2C2CCOCC2)C1`, the synaptosome phagocytic index stood at 0.59. Then `CC(C)CCn1c(CN2CCN(C(=O)C3CC3)CC2)nc2c1c(=O)n(C)c(=O)n2C`, with 0.707. Then `CC(=O)c1c(C)c2cnc(Nc3ccc(N4CCNCC4)cn3)nc2n(C2CCCC2)c1=O` [Palbociclib_(isethionate)], with 0.421. The figure for `O=C1NC(=O)C(c2ccccc2)(c2ccccc2)N1` [Phenytoin] is 1.12. Turning to `N#Cc1ccc(Cn2ccc(NC(=O)Cc3ccc(C4(C(F)(F)F)CC4)cc3)n2)nc1`, the synaptosome phagocytic index is 1.06.

With `CNCCCN1c2ccccc2CCc2ccccc21` [Desipramine_hydrochloride], the synaptosome phagocytic index turned out to be 1.13. `Cc1ccc(S(=O)(=O)/C=C/C#N)cc1`: the synaptosome phagocytic index is 0.903.

For the compound `O=C(CCCCCCC(=O)Nc1ccccc1)NO` [Vorinostat], the synaptosome phagocytic index is 0.0904. Then `CC12CC3CC(C)(C1)CC(N)(C3)C2` [Memantine_(hydrochloride)], with 0.724; and `CCc1cc2c(cc1N1CCC(N3CCOCC3)CC1)C(C)(C)c1[nH]c3cc(C#N)ccc3c1C2=O` [Alectinib], with 0.538.

For `C[C@H]1[C@H](NC(=O)/C(=N\OC(C)(C)C(=O)O)c2csc(N)n2)C(=O)N1S(=O)(=O)O` [Aztreonam], the synaptosome phagocytic index was 0.528. The figure for `Cc1cc2c(s1)Nc1ccccc1N=C2N1CCN(C)CC1` [Olanzapine] is 0.345. Consider `CC(=O)NCCCS(=O)(=O)O` [Acamprosate_(calcium)], for which the synaptosome phagocytic index is 0.864.

In the case of `CN(C)CCCN1c2ccccc2CCc2ccc(Cl)cc21` [Clomipramine_(hydrochloride)], the synaptosome phagocytic index was determined as 0.39. For the compound `Clc1cccc(Cl)c1NC1=NCCN1` [Clonidine_(hydrochloride)], the synaptosome phagocytic index turned out to be 0.898. Consider `O=S1(=O)N[C@H]2CCCN2c2ccccc21`, for which the synaptosome phagocytic index is 0.742.

With `CCCN(CCC)S(=O)(=O)c1ccc(C(=O)O)cc1` [Probenecid], the synaptosome phagocytic index worked out at 0.701. As for `Cc1cc(NC(=O)Cc2ccc(F)c(Cl)c2)n(C2CCCCC2)n1`, the synaptosome phagocytic index amounted to 0.77. Then `COc1ccc(C[C@@H]2c3cc(OC)c(OC)cc3CC[N@+]2(C)CCC(=O)OCCCCCOC(=O)CC[N@@+]2(C)CCc3cc(OC)c(OC)cc3[C@H]2Cc2ccc(OC)c(OC)c2)cc1OC` [Cisatracurium_(besylate)], with 0.726; and `CC(C)c1c(C(=O)Nc2ccccc2)c(-c2ccccc2)c(-c2ccc(F)cc2)n1CC[C@@H](O)C[C@@H](O)CC(=O)O` [Atorvastatin_(hemicalcium_salt)], with 0.823; and `C=CC(N)CCC(=O)O` (stereo not given) [Vigabatrin], with 0.918.

On to `CC(=O)N[C@@H](CS)C(=O)O` [Acetylcysteine], for which the synaptosome phagocytic index turned out to be 0.86. Regarding `NNC(=O)c1ccncc1` [Isoniazid], the synaptosome phagocytic index turned out to be 1.01. The figure for `CCCCNc1ncc2c(-c3ccc(CN4CCN(C)CC4)cc3)cn([C@H]3CC[C@H](O)CC3)c2n1` is 0.246; for `NC1CCN(c2cccc(Cl)n2)CC1` it is 0.648; for `O=c1n(CCCN2CCN(c3cccc(Cl)c3)CC2)nc2ccccn12` [Trazodone_(hydrochloride)] it is 1.39. As for `CC[C@H](COc1cccnc1C1CCN(C(=O)[C@@H](Cc2ccc(Cl)cc2Cl)NC(=O)N2CCCC2)CC1)N1CCCC1`, the synaptosome phagocytic index was 0.292. On to `CCCCCOC(=O)Nc1nc(=O)n([C@@H]2O[C@H](C)[C@@H](O)[C@H]2O)cc1F` [Capecitabine], for which the synaptosome phagocytic index worked out at 0.837. As for `CCN(CC)C(=O)[C@@]1(c2ccccc2)C[C@H]1CN` [Milnacipran_((1S-cis)_hydrochloride)], the synaptosome phagocytic index was 0.67. The figure for `Nc1cccc2c1C(=O)N(C1CCC(=O)NC1=O)C2=O` (stereo not given) [Pomalidomide] is 0.545; for `C=C[C@H]1CN2CC[C@H]1C[C@@H]2[C@@H](O)c1ccnc2ccc(OC)cc12` [Quinidine] it is 0.962. With `N#Cc1ccc2[nH]cc(CCCCN3CCN(c4ccc5oc(C(N)=O)cc5c4)CC3)c2c1` [Vilazodone], the synaptosome phagocytic index was 0.195. Then `CCCCCCCCCC(=O)OCCN1CCN(CCCN2c3ccccc3Sc3ccc(C(F)(F)F)cc32)CC1` [Fluphenazine_decanoate], with 1.03; and `CC(C)(O/N=C(\C(=O)N[C@@H]1C(=O)N2C(C(=O)[O-])=C(C[n+]3ccccc3)CS[C@H]12)c1csc(N)n1)C(=O)O` [Ceftazidime], with 1.05; and `C[C@H]1OC[C@]2(c3cc(NC(=O)c4cnc(C(F)F)cn4)ccc3F)N=C(N)SC[C@H]12` [Elenbecestat], with 0.918. Then `CC(C)C[C@H](NC(=O)[C@H](CCCCN)NC(=O)[C@H](CO)NC(=O)[C@@H](N)CC(C)C)C(N)=O` [LSKL,_Inhibitor_of_Thrombospondin_(TSP-1)_(TFA)], with 1.05. Then `CCCN[C@H]1CCc2nc(N)sc2C1` [Pramipexole_(dihydrochloride)], with 0.906. For `N#Cc1cccc(C(=O)Nc2cc(-c3ccccc3)nn2-c2ccccc2)c1`, the synaptosome phagocytic index came out at 0.299. The figure for `COc1ccc2c3c1O[C@H]1C[C@@H](O)C=C[C@@]31CCN(C)C2` [Galanthamine] is 0.617; for `CN1CC[C@H](c2c(O)cc(O)c3c(=O)cc(-c4ccccc4Cl)oc23)[C@H](O)C1` [Flavopiridol_(Hydrochloride)] it is 0.995.
